From PubChem
G9a block = blocks human histone lysine methyltransferase G9a; Q96KQ7; G9a H3K9 monomethylation, AlphaScreen, 2 h; Potency, µM (highest dose often 102 µM), inactives show top-dose activity, negative = inhibition, usual class: inhibitors; hit rate 8.8% among 350,000; AID 504332; further: on the % scale 0 is the no-effect control and ±100 the full control effect; nearly all actives have a fitted effect of over 75% in size
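Compounds were preincubated with 20 nM G9a for 15 min, after which biotinylated H3K9 peptide (500 nM) and SAM (20 uM) started a 2 h room-temperature reaction. Monomethylated product was quantified by antibody-based AlphaScreen chemiluminescence.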
HP1b binding inh = inhibitors of HP1-beta chromodomain binding to methylated histone tails; AID 540317; Potency, µM (top dose mostly 114 µM), for the others: top-dose activity change, negative = inhibition, actives largely listed as inhibitors; P83916; hit rate 0.56% among 390,000; AlphaScreen HP1-beta / biotin-H3K9me3 peptide binding; further: nearly all actives have a fitted effect of over 70% in size
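HP1-beta protein (50 nM final) preincubated 30 min at room temperature with biotinylated H3(1-18)K9me3 peptide (50 nM) in PBS pH 7.4, 0.01% Tween-20, then compound added for 30 min. AlphaScreen streptavidin donor/nickel chelate acceptor beads (10 ug/mL final), 30 min dark, luminescence read.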
Sfp PPTase inh = inhibitors of Bacillus subtilis Sfp phosphopantetheinyl transferase | hit rate 3.5% among 310,000 | Q9F4F7 | Biochemical Sfp PPTase activity, qHTS | Potency, µM, inactives show largest response in the series, negative = inhibition, actives largely listed as inhibitors;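 further: the enzyme is Sfp with the accession as filed and its product quenches rhodamine fluorescence; 0% = enzyme reaction without inhibitor and -100% = no enzyme wells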
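Fluorescence-quenching assay: 15 nM Sfp-PPTase preincubated 15 min at room temperature with compound, then 5 uM rhodamine-CoA and 12.5 uM BHQ-2-labelled YbbR peptide added. Fluorescence (ex 525/em 598 nm) read at start and after 30 min; difference gives rate.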
JMJD2A Tudor = JMJD2A Tudor domain (human) inhibition. hit rate 4.4% among 390,000. O75164. AID 504339. AlphaScreen JMJD2A-Tudor / H3K4me3 peptide binding. Potency, µM (top dose mostly 114 µM), without a hit: top-dose activity change, negative = inhibition, hits mostly inhibitors; further: on the % scale 0 is the no-effect control and ±100 the full control effect; nearly all actives have a fitted effect of over 50% in size
Target sequence (O75164 whole entry, looked up, the tested form may be a part): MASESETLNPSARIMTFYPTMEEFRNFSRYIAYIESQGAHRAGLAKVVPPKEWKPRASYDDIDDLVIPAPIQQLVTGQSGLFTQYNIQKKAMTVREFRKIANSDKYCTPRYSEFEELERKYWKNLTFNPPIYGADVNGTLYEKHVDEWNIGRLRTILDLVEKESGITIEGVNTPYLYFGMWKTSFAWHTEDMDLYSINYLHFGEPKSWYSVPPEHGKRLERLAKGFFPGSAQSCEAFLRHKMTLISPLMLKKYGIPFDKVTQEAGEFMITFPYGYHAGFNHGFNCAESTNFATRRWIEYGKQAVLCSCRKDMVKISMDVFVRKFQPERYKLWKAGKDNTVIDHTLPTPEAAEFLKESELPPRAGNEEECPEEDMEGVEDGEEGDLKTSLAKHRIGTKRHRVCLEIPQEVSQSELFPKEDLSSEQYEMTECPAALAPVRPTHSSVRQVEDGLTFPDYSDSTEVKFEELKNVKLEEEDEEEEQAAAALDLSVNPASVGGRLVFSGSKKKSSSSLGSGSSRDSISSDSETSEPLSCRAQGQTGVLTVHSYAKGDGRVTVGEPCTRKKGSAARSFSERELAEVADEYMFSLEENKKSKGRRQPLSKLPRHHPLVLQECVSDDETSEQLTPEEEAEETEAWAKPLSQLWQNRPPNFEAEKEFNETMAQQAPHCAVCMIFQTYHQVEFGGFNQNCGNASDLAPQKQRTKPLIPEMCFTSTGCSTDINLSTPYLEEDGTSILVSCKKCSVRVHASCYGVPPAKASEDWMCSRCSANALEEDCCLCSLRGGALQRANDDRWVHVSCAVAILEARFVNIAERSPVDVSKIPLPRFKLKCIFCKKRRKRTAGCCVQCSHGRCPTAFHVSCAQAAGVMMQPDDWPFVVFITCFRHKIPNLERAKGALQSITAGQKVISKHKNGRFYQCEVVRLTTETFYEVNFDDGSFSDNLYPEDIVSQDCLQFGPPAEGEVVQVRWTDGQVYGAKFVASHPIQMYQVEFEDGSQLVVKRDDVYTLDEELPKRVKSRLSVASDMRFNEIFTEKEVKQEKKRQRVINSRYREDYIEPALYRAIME
BAZ2B inh = inhibitors of human BAZ2B bromodomain. Q9UIF8. AlphaScreen BAZ2B-H3K14Ac peptide displacement. Potency, µM (top dose mostly 114 µM), without a hit: top-dose activity change, negative = inhibition, most hits filed as inhibitors. hit rate 4.4% among 360,000. AID 504333; further: on the % scale 0 is the no-effect control and ±100 the full control effect; nearly all actives have a fitted effect of over 60% in size
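Inhibition is scored as reduced AlphaScreen emission. The BAZ2B/b-H3(5-23)K14Ac complex (50 nM each) in PBS pH 7.4, 0.01% Tween-20 meets compound (up to 110 uM) for 30 min at RT before bead addition.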
L3MBTL1 inh = inhibitors of human L3MBTL1. AlphaScreen L3MBTL1–H3K9me1 peptide binding. hit rate 0.66% among 230,000. Potency, µM (highest dose often 57.1 µM), without a hit: top-dose activity, negative = inhibition, actives largely listed as inhibitors. Q9Y468; further: on the % scale 0 is the no-effect control and ±100 the full control effect; nearly all actives have a fitted effect of over 60% in size
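AlphaScreen assay: L3MBTL1 (50 nM final) was preincubated 30 min at room temperature with biotinylated H3(1-15)K9me1 peptide (75 nM final), then 30 min with library compounds; streptavidin donor and nickel chelate acceptor beads (10 ug/mL final) added, 30 min dark.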
The depositor's hits bear a star; ? = inconclusive; · = no result shown; ! = repeats disagree; [ ] = dose if it differs, or a comment. Only some compounds are listed: those with a hit (about 12% of all), similar ones and a draw of the others. The call rests on the fitted dose curve; in most records, active means well fitted curve in the direction sought with a large enough effect; inconclusive means small, poorly fitted or top-dose-only effect, or another doubt; inactive means no such curve, though single readings can be large; an effect the other way counts as inactive or inconclusive. Potency means the concentration at half of the fitted maximal effect.

SMILES	G9a block	HP1b binding inh	Sfp PPTase inh	JMJD2A Tudor	BAZ2B inh	L3MBTL1 inh
O=C(CNC(=O)c1ccc(Cl)cc1)OCc1cc(=O)n2ccsc2n1	6.0%[59 µM]	24.2%	·	-2.7%	0.8%	·
COc1ccccc1CNC(=O)c1cccc(N(C)C)c1	8.91µM*	8.5%	-3.5%	-29.4%	-36.3%	·
COc1ccccc1/C=C/C=N/NC(=O)c1cc(-c2ccco2)[nH]n1	·	?	12.6µM*	?	?	?
O=C(CCCN1C(=O)c2cccnc2Oc2ccc(Cl)cc21)NCc1ccccc1F	-3.8%[59 µM]	7.9%	·	-16.2%	1.0%	·
OC(CNCC1COc2ccccc2O1)COCc1cccs1 (stereo unspecified)	8.91µM*	-50.9%	-23.7%	1.58µM*	89.1µM*	-3.8%
CS(=O)(=O)c1ncc(Cl)c(C(=O)N(Cc2ccc(Cl)cc2)Cc2ccco2)n1	11.2µM*	7.4%	·	-35.1%	-30.7%	·
S=c1[nH]ccn1-c1cccc(Cl)c1Cl	5.62µM*	44.6%	-20.0%	15.8µM*	-6.9%	0.2%
Cc1csc(SCc2ccccc2C(=O)O)n1	-1.6%[59 µM]	70.3%	12.5%	-31.3%	-26.7%	3.7%
CC1(C)CC(=O)C(N=Nc2cccc([N+](=O)[O-])c2)=C(O)C1	50.1µM*	-20.9%	-4.2%	?	?	-9.2%
COc1ccc(Cl)cc1NC(=S)NNC(=O)c1cccs1	28.2µM*	0.7%	16.1%	?	-28.5%	-20.9%
CCOC(=O)c1oc2nc(C)c3c(c2c1N)CC(C)(C)OC3	?	?	-1.6%	15.8µM*	-26.3%	-4.5%
Cc1ccc([N+](=O)[O-])cc1NC(=S)NC(=O)c1cccnc1	-4.9%	10.5%	?	-2.1%	-4.1%	-1.5%
C#CCOCCOCCOCCNc1nc(N2CCOCC2)nc(N2CCN(C(=O)[C@H](CCCCN)n3cc([C@@H](N)C(C)CC)nn3)CC2)n1 (stereo partly specified)	?	36.3%	11.7%	-11.2%	-36.8%	1.0%
CCc1cccc(CC)c1NC(=O)CN(C)S(=O)(=O)c1ccc2c(c1)n(C)c(=O)c(=O)n2C	-2.9%[59 µM]	34.6%	·	-10.3%	3.9%	·
O=C(CCNc1ccc(Cc2ccncc2)cc1)c1cccc([N+](=O)[O-])c1	8.91µM*	?	13.0%	44.7µM*	25.1µM*	-16.4%
O=C1c2ccccc2C(=O)C1c1ccc(Cl)cc1	44.7µM*	9.0%	16.7%	-19.0%	?	·
CC(=O)N/N=C\c1ccccc1OC/C=C/c1ccccc1	59.2%	20.7%	17.8%	-0.7%	12.7%	·
CC(C)CNC(=S)N1CCC(c2nc(-c3ccc(F)cc3)no2)CC1	9.2%	40.9%	5.4%	2.3%	-11.6%	1.1%
COc1ccccc1NC(=O)C12CCC(C)(C(=O)C1)C2(C)C (stereo unspecified)	0.9%	-12.4%	5.1%	-15.5%	-14.0%	2.4%
CC1CCN(c2nc3ccc(C(=O)N4CCN(Cc5ccc6c(c5)OCO6)CC4)cc3s2)CC1	28.2µM*	15.4%	3.2%	?	?	·
Cc1nc(C)c(-c2csc(NCc3ccco3)n2)s1	?	-18.4%	-2.4%	?	50.1µM*	·
FC(F)(F)c1cccc(NC(=S)Nc2ccc(Cl)c(Cl)c2)c1	·	31.2%	-18.7%	3.5%	7.2%	54.8%
O=C(NCCCN1CCCC1=O)c1ccc2c(=O)n(-c3ccc(F)cc3)c(=S)[nH]c2c1	31.6µM*	·	-5.7%	·	-14.5%	6.3%
O=C(Nc1ccc(OC(F)(F)F)cc1)C1CCCN(S(=O)(=O)c2cccc3nonc23)C1 (stereo unspecified)	2.3%[59 µM]	8.6%	·	-17.1%	-13.3%	·
O=C(C=Cc1ccccc1Cl)c1ccccc1	·	37.7%[57 µM]	·	62.1%	·	·
SMILES	G9a block	HP1b binding inh	Sfp PPTase inh	JMJD2A Tudor	BAZ2B inh	L3MBTL1 inh
CN(CC(=O)Nc1ccc(SC(F)F)cc1)C1CCCCC1	79.4µM*	46.8%	-0.2%	1.4%	-0.9%	·
COc1ccc(N2CCN(C(=O)CCC(=O)c3cc(C)sc3C)CC2)cc1	50.1µM*	-10.5%	6.1%	?	?	-1.2%
CCN=c1sc(C(=O)NCCc2ccccc2)cc(=O)n1CC	?	11.7%	56.2µM*	-15.8%	-1.2%	2.5%
COc1ccccc1CNc1ccnc(-c2cccc(NS(C)(=O)=O)c2)n1	-0.1%[0.501 µM]	·	0.5%	·	·	·
CCOc1ccc(S(=O)(=O)N2CCCCC2)cc1NC(=O)Cc1cccc(C(F)(F)F)c1	?	25.2%	·	-16.0%	5.5%	-2.6%
O=C(Cc1cccc2ccccc12)NCC(=O)Nc1ccccc1F	·	23.0%	-6.7%	-22.0%	-12.3%	·
N/C(Cc1ccc([N+](=O)[O-])cc1)=N\OC(=O)c1ccc([N+](=O)[O-])cc1	8.91µM*	?	-0.7%	?	?	·
O=C(CCC(=O)Nc1ccccc1Cl)NNC(=O)C1CCCCC1	·	43.3%	·	-6.2%	·	-6.3%
CN(C)c1ccc(CNCc2cccnc2)cc1	·	0.5%	·	-23.8%	·	·
Cc1nn(-c2ccccc2)c(C)c1/C=N/Nc1nc2ccccc2[nH]1	?	?	-6.7%	56.2µM*	?	-15.7%
CC1CC(N(C(=O)c2ccc(Cl)cc2)c2ccccc2)c2ccccc2N1C(=O)c1ccco1 (stereo unspecified)	44.7µM*	7.9%	2.5%	-33.0%	-33.7%	·
O=C(CSc1nnc2c(n1)[nH]c1ccccc12)Nc1cccc(S(=O)(=O)N2CCOCC2)c1	?	25.0%	79.4µM*	-9.2%	-5.0%	·
CN1CCN(C(=O)CN(c2ccccc2)S(=O)(=O)N(C)C)CC1	1.7%	29.8%	13.6%	-14.0%	-17.1%	-0.1%[11.4 µM]
COc1cc(C(=O)n2nc(C)c(Sc3ccc(Cl)cc3)c2C)cc(OC)c1OC	37.4%[59 µM]	48.9%	·	33.9%	16.7%	·
CN(C)CCNC(=O)c1ccc2c(c1)N(Cc1c(F)cccc1Cl)C(=O)c1ccccc1S2	15.8µM*	-4.7%	·	?	·	·
Cc1nc(C2CCC3C4CCC5=CC(=O)CC[C@]5(C)C4CC[C@]23C)cs1 (stereo partly specified)	-1.7%[12.7 µM]	·	79.4µM*	·	-14.6%	·
Cc1cc(C(=O)COC(=O)C(C)NC(N)=O)c(C)n1Cc1ccco1 (stereo unspecified)	-34.2%	-2.0%	6.7%	?	?	·
O=C(N/N=C/c1cc(Br)cc(Br)c1O)c1ccncc1	50.1µM*	37.5%	6.2%	12.6µM*	8.91µM*	25.1µM*
O=C(CN1CCOCC1)Nc1nc2ccc(Br)cc2s1	50.1µM*	37.6%	-4.1%	1.1%	-5.4%	·
